PubChem BioAssay (NCI)
About 79,000 compounds went through this panel and 15% of them were active in at least one assay; those are over-represented in the sample as a whole. A number with no mark means an inactive call. Calls of active or inactive are those of the source. Rule as the data show it: active = growth inhibition above about 70%; inactive = the rest.

Legend:
[1] = NCI Yeast Anticancer Drug Screen. Data for the rad50 strain (AID 155);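 also: 0% = growth of vehicle-only cultures of the same strain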; details: S. cerevisiae rad50 strain growth inhibition, stronger effect = higher value
Summary of the method: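 A DNA repair-deficient yeast mutant serves as the test organism; compound-induced growth inhibition is calculated against vehicle-treated cells.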

[2] = NCI Yeast Anticancer Drug Screen. Data for the mec2-1 strain (AID 157); details: S. cerevisiae mec2-1 strain, stronger effect = higher value
Summary of the method: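 Each compound was tested on mec2-1 yeast, a strain altered in DNA damage repair or cell cycle control. Growth inhibition is reported relative to vehicle.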

[3] = NCI Yeast Anticancer Drug Screen. Data for the sgs1 mgt1 strain (AID 161);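 also: 0% = growth of cultures given vehicle only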; details: S. cerevisiae sgs1 mgt1 strain, stronger effect = higher value
Summary of the method: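 Test agents were incubated with a DNA-repair-mutant yeast strain. Growth was then read and compared against vehicle-treated controls.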

[4] = NCI Yeast Anticancer Drug Screen. Data for the cln2 rad14 strain (AID 165);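 also: 0% = growth equal to vehicle treated cultures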; details: S. cerevisiae cln2 rad14 strain, stronger effect = higher value
Summary of the method: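 Test compounds were added to cln2 rad14 yeast cultures; inhibition of growth was then determined by comparison with vehicle treatment.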

[5] = NCI Yeast Anticancer Drug Screen. Data for the bub3 strain (AID 167); details: S. cerevisiae bub3 mutant strain, stronger effect = higher value
Summary of the method: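 Inhibition values come from growth of compound-treated mutant yeast normalised to vehicle-treated controls.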

[6] = NCI Yeast Anticancer Drug Screen. Data for the mlh1 rad18 strain (AID 175); details: S. cerevisiae mlh1 rad18 strain growth inhibition, stronger effect = higher value
Summary of the method: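 Inhibition values reflect reduced growth of mutant yeast versus vehicle-treated controls following compound exposure; the mutations affect DNA damage repair.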

[7] = at 5.0 µM (retest, dose inferred, filed as 0.5)
[8] = at 50.0 µM (retest, dose inferred, filed as 5.0)

Structure (SMILES) | growth inhibition [1, 7] | growth inhibition [1, 8] | growth inhibition ([1]; at 50.0 µM) | growth inhibition [2, 7] [%] | growth inhibition [2, 8] | growth inhibition ([2]; at 50.0 µM) | growth inhibition [3, 7] [%] | growth inhibition [3, 8] | growth inhibition ([3]; at 50.0 µM) | growth inhibition [4, 7] [%] | growth inhibition [4, 8] | growth inhibition ([4]; at 50.0 µM) | growth inhibition [5, 7] [%] | growth inhibition [5, 8] | growth inhibition ([5]; at 50.0 µM) | growth inhibition [6, 7] [%] | growth inhibition [6, 8] | growth inhibition ([6]; at 50.0 µM)
CN(C)CC1CCc2c(ccc3ccccc23)C1=O (configuration not stated) | 8% | 68% | 69% | -16 | 28% | 66.8% | 29 | 76% (active) | 71.1% (active) | 12 | 46% | 39.7% | 19 | 82% (active) | 58.8% | 40 | 78% (active) | 53.8%
N#Cc1c(N)nc2c(N=Nc3ccccc3)c(N)nn2c1Nc1ccccc1 | -2% | 38% | 51.5% | -2 | 39% | 16.4% | 19 | 85% (active) | 79.2% (active) | 1 | 5% | 16.4% | -5 | 31% | -30.6% | -4 | 55% | 76.1% (active)
N#Cc1cc([N+](=O)[O-])ccc1NC(=O)/C(=N/N)C(C(=O)c1ccc(Cl)c(Cl)c1)C1OC(=O)c2ccccc21 (configuration not stated) | 23% | 23% | 91.8% (active) | 11 | 11% | 92.2% (active) | 18 | 18% | 91.2% (active) | 1 | 1% | 90.2% (active) | 11 | 11% | 92.4% (active) | 5 | 5% | 92% (active)
Cc1c(N=Nc2ccc(Br)cc2)c(-c2ccccc2)nn1C(=S)S | -1% | 20% | 88.7% (active) | 2 | 26% | 88% (active) | 3 | 45% | 90.5% (active) | 4 | 34% | 51.5% | 3 | 74% (active) | 86.6% (active) | 1 | 31% | 92.7% (active)
OC(C(=Nc1ccccc1)c1ccccc1)c1ccccc1 (configuration not stated) | 50% | 96% (active) | 98.7% (active) | 11 | 99% (active) | 98.6% (active) | 1 | 98% (active) | 99.2% (active) | -3 | 98% (active) | 98.8% (active) | 15 | 98% (active) | 97.8% (active) | 39 | 99% (active) | 99.1% (active)
C=C1C(=O)O[C@@H]2CC(CO)=C([C@@H](C)CCCO)[C@@H](OC(=O)/C(C)=C\C)[C@H]12 | 3% | 10% | 92.2% (active) | 5 | 33% | 94.3% (active) | 4 | 25% | 93.8% (active) | 1 | 6% | 92.2% (active) | 9 | 65% | 92.8% (active) | -2 | 29% | -33.3%
NC(=O)c1c(Cl)nc2n1CCS2 | 1% | 0% | 13.8% | 0 | -2% | -17.4% | -2 | 1% | -1.3% | -2 | -7% | 8.4% | -3 | -5% | -4.2% | 4 | 1% | 0.15%
Nc1cc2[nH]c(=O)c3cc(Cl)ccc3c2cc1Cl | 83% (active) | 94% (active) | 89.8% (active) | 7 | 79% (active) | -3.35% | 26 | 86% (active) | 47.6% | 8 | 58% | -24.2% | 8 | 59% | -5.15% | 65 | 95% (active) | 61.2%
COc1ccc(NC(=O)CCC(=O)C(C)C(=O)c2ccccc2)cc1 (configuration not stated) | 0% | -1% | 59.8% | -1 | 3% | 16.2% | 14 | 0% | 26.8% | -1 | 10% | 49.2% | 0 | 21% | 21.6% | -2 | 6% | 24.3%
